Potency data for 40 molecules are collected here from PubChem BioAssay (NCATS).

Several values for one entry are separate records, joined by “and”; a condition that tells them apart may be missing. Equal values may be shown once. Records with an inconclusive call do not appear. Activity calls are given as the source filed them. Calls come from the whole dose curve; as a rule, active = well fitted cell-killing curve with a large enough effect; inconclusive = small, poorly fitted or top-dose-only effect; inactive = no such curve, though single readings can be large or run the other way.
Potency is the fitted concentration of half-maximal effect.

The nature of this experiment: qHTS of pediatric cancer cell lines to identify multiple opportunities for drug repurposing: Primary screen for A673 cells (AID 1347092). Note: nearly all actives have a fitted effect of over 45% in size. Conditions: A673 Ewing sarcoma viability, CellTiter-Glo ATP luminescence, 48 h; series mostly up to 46 µM. An excerpt: Drug repurposing or repositioning has been offered as a strategy for drug development in oncology programs. This approach has special potential for childhood cancers and other rare or orphan diseases, where the expected return on new drug development has been a disincentive to pharmaceuticals. […] In this project we exploit the poly-pharmacology of drugs to discover new indications via phenotypic screening of a panel of 19 well-characterized cell lines derived from solid tumors seen in children and adolescents. The goal is to identify approved drugs with previously unrecognized anticancer properties that has the potential to reveal new mechanisms and biological processes involved in carcinogenesis or drug resistance. We employed a titration-based paradigm (quantitative high-throughput screening or qHTS), where all compounds were tested at multiple concentrations for their effect on cell viability. Concentration-response curves (CRCs) were derived directly from the primary screen, and both potency and efficacy values were used to identify compounds with robust bioactivity profiles. We screened the NIH Chemical Genomics Center (NCGC) Pharmaceutical Collection (NPC) and Mechanism Interrogation Plate (MIPE) small molecule collections of approved and investigational compounds against these cell lines; and measured metabolically active cells after 48 hours of compound treatment as a proxy for cell viability. […] Assay Submitter: Nathalia J. Martinez, National Center for Advancing Translational Sciences, National Institutes of Health, Rockville, MD, USA; email: natalia.martinez@nih.gov. Shen, M et al. Quantitative high-throughput phenotypic screening of pediatric cancer cell lines identifies multiple opportunities for drug repurposing. Oncotarget 2017 Dec 19;9(4):4758-4772. PMID 29435139.
The cells were obtained from University of North Carolina (UNC), Pediatric Preclinical Testing Program (PPT), and Coriell Institute (CI). qHTS cell viability assay: Cells were assayed in growth media at a density of 500-1,000 cells/well. Five microliters of cells were dispensed into 1,536-well, white, solid-bottom, TC-treated plates (Greiner Bio One) using a multidrop dispenser and incubated at 37 degrees C, 5% CO2, under a humidified atmosphere for 5 hours. Twenty-three nanoliters of compounds and controls (neutral control DMSO or positive control bortezomib at final concentration of 2.3 uM) were subsequently transferred by Kalypsys pintool. For primary screens, the MIPE collection was tested at 11-point dilutions (final concentrations range from 0.78 nM to 46 µM) and the NPC collection at 8-point dilutions (final concentrations range from 0.59 nM to 46 µM). Compounds tested in follow-up screens were assayed at 11-point dilutions. Cells were incubated for 48 hours, followed by addition of 3 uL of CellTiter-Glo (Promega). After a 15min incubation at room temperature, samples were analyzed for luminescence intensity using a ViewLux High-throughput CCD imager equipped with clear filters.
For `CCOC(CN1C(=O)[C@](CC(=O)Nc2ccc(C)cc2)(NC(=O)Nc2ccc(C)cc2)c2ccccc21)OCC`, the Potency is 29.6 µM (active).
As for `Cc1ccc(Nc2cc(-c3cccc(N4C(=O)c5ccccc5C4=O)c3)ncn2)cc1NS(C)(=O)=O`, the figure is 18.7 µM (active); as for `CN(C)CCC(c1ccccc1)c1ccccn1` (stereo not given), “inactive”.
Consider `O=C(NOCC(O)CO)c1cc(Br)c(F)c(F)c1Nc1ccc(I)cc1F` (stereo not given), for which the Potency was 9.35 µM (active).
For the molecule `O=C(NCc1ccncc1)C12C[C@H]3C[C@@H](C1)CC(c1ccc(Cl)cc1)(C3)C2`, the Potency is 7.43 µM (active).
The result for `Cc1c(NC(=O)c2ccc(C(C)(C)C)cc2)cccc1-c1cn(C)c(=O)c(Nc2ccc(C(=O)N3CCOCC3)cc2)n1` reads 9.35 µM (active); that for `O=C1NC(=O)C(c2ccccc2)(c2ccccc2)N1`, “inactive”.
The result for `CC(C)C(=O)Oc1ccc(CO)cc1[C@H](CCN(C(C)C)C(C)C)c1ccccc1` reads “inactive”; that for `CC1(C)Cc2c(sc(NC(=S)NC(=O)c3ccccc3)c2C(=O)O)CO1`, 23.5 µM (active).
`Clc1ccc(C(c2ccc(Cl)cc2)n2cc[n+](CC(OCc3ccc(Cl)cc3Cl)c3ccc(Cl)cc3Cl)c2)cc1` (stereo not given): the Potency is 18.7 µM (active).
Turning to `O=c1cc(-c2ccccc2)oc2cc(O)cc(O)c12`, the Potency entry is “inactive”.
Regarding `COc1cccc2c1CCCC2CCCN1CCN(C2CCCCC2)CC1` (stereo not given), the Potency result is “inactive”.
Take `O=C(CCN1CCN(C(=O)OCc2cc(Cl)cc(Cl)c2)CC1)c1ccc2[nH]c(=O)oc2c1`: the Potency result is “inactive”.
Consider `CC(C(=O)O)c1ccc(-c2ccccc2)c(F)c1` (stereo not given), for which the Potency was 14.8 µM (active).
On to `CCN(CC)CCOC(=O)c1ccc(N)cc1`, for which the Potency result is “inactive”.
The result for `CS(=O)c1ccc(-c2nc(-c3ccc(F)cc3)c(-c3ccncc3)[nH]2)cc1` (stereo not given) reads 34 µM (active); that for `CNC(=O)c1ccc2cc(C3(O)CCn4cncc43)ccc2c1` (stereo not given), “inactive”.
As for `CCOC(=O)O[C@]1(C(=O)OCCl)CC[C@@H]2[C@H]3CCC4=CC(=O)C=C[C@]4(C)[C@@H]3[C@@H](O)C[C@@]21C`, the entry is “inactive”; as for `Cc1ccc(C(C)(O)c2nc3ccccc3s2)c(C)c1` (stereo not given), 2.96 µM (active).
Regarding `Cc1cccc(C)c1OCC(C)N` (stereo not given), the Potency result is “inactive”.
The result for `C[C@]12CC[C@@H]3c4ccc(O)cc4C[C@@H](CCCCCCCCCS(=O)CCCC(F)(F)C(F)(F)F)[C@H]3[C@H]1CC[C@H]2O` (stereo not given in full) reads “inactive”; that for `C=C1C(=O)OC(CCCCCCCC)C1C(=O)O` (stereo not given), “inactive”; that for `CNC1CCC(N(Cc2cccc(-c3ccncc3)c2)C(=O)c2sc3c(F)ccc(F)c3c2Cl)CC1` (stereo not given), 23.5 µM (active).
The result for `Cc1c(O)cccc1C(=O)N[C@@H](CSc1ccccc1)[C@H](O)CN1C[C@H]2CCCC[C@@H]2C[C@@H]1C(=O)NC(C)(C)C` reads 23.5 µM (active).
As for `CC1(C)CCC2=C(O1)c1ccccc1C(=O)C2=O`, the figure is 23.5 µM (active); as for `C[N+]1(C)[C@@H]2CC(OC(=O)[C@H](CO)c3ccccc3)C[C@H]1[C@H]1O[C@@H]12` (stereo not given in full), “inactive”; as for `CCN(CC)C(=O)c1ccc(O)c(OC)c1`, “inactive”.
Take `Oc1ccc(C2=Cc3ccc(O)cc3OC2)cc1`: the Potency is 2.35 µM (active).
The result for `NC1CCC(Nc2nc(Nc3ccc(C(=O)N4CCCCC4)cc3)c3ncn(-c4cccc(F)c4)c3n2)CC1` (stereo not given) reads “inactive”.
Regarding `O=C(Nc1ccccc1-c1cn2c(CN3CCNCC3)csc2n1)c1cnc2ccccc2n1`, the Potency was 18.7 µM (active).
The result for `CN(C)C1CCN(C(=O)c2ccc(NC(=O)Nc3nc(N4CCOCC4)nc(N4CCOCC4)n3)cc2)CC1` reads 0.0118 µM (active).
The result for `CN(C[C@@H]1COCCO1)S(=O)(=O)Nc1ccc2ccc3ncc(-c4cnn(C)c4)cc3c(=O)c2c1` reads 7.43 µM (active); that for `O=C(O)[C@H]1O[C@H](Oc2cc3oc(-c4ccccc4)cc(=O)c3c(O)c2O)[C@H](O)[C@@H](O)[C@H]1O`, “inactive”.
As to `CCn1cc(C(=O)O)c(=O)c2ccc(C)nc21`, the Potency result was “inactive”.
With `O=c1cc(N2CCOCC2)oc2c(-c3cccc4c3sc3ccccc34)cccc12`, the Potency was 14.8 µM (active).
The result for `Nc1ncnc2c1nc(Cl)n2[C@@H]1O[C@H](CO)[C@@H](O)[C@@H]1O` reads 23.5 µM (active).
Take `O=C(CCCCCCC(=O)Nc1ccccc1)NO`: the Potency is 3.35 µM (active) and 4.69 µM (active).
As for `NC[C@@H]1O[C@@H](O[C@H]2[C@@H](O)[C@H](O[C@@H]3[C@@H](O)[C@@H](N)C[C@H](N)[C@H]3O[C@H]3O[C@H](CN)[C@@H](O)[C@@H](O)[C@H]3N)O[C@H]2CO)[C@H](N)[C@@H](O)[C@@H]1O`, the entry is “inactive”.
The result for `CC(=O)CCCCn1c(=O)c2c(ncn2C)n(C)c1=O` reads “inactive”.
The result for `COc1ccc(-c2nc(N3CCOCC3)c3sc(CN(C)c4ncc(C(=O)NO)cn4)cc3n2)cn1` reads 0.0935 µM (active).
